# Test results as given in PubChem BioAssay (NCATS).
# Records with an inconclusive call do not appear. A call without a number means that no potency is given here. Values without a mark were called inactive. Active and inactive are the calls of the source. Unless noted, calls come from the whole dose curve; as a rule, active = well fitted curve in the direction sought with a large enough effect in the repeat runs; inconclusive = weak or mixed curves; inactive = no such curve, though single readings can be large; an effect the other way counts as inactive or inconclusive.
# How the values were obtained:
# [1] = A High-Content qHTS Against Drug Library for the Identification of Small Molecules that Inhibit DYT1 Early Onset Primary Dystonia-Associated Cell Pathology (AID 1645839; calls by dose curve; note: series mostly up to about 46 µM)
# Outline: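 Induced EGFP-delE TorsinA cells are imaged after 48 h of compound treatment. Punctate fusion-protein distribution gives the %pathology value, while nuclei counts flag toxicity. Wild-type EGFP-hTOR1A cells define the normal pattern.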
# [2] = biological target: Cytochrome P450 2D6 (Homo sapiens) (UniProt P10635); assay: Cytochrome P450 family 2 subfamily D member 6 (CYP2D6) small molecule antagonists: luciferase biochemical (cell-free) qHTS assay (AID 1645840); note: nearly all actives have a fitted effect of over 55% in size; note: potency is the fitted concentration of half-maximal effect
# Outline: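 P450-Glo CYP2D6 system: proluciferin substrate converted by enzyme to luciferin, read by luminescence proportional to activity. Enzyme-substrate mix with compound 10 min at room temperature, then NADPH regeneration 1 h before detection reagent.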
# [3] = biological target: Cytochrome P450 2C9 (Homo sapiens) (UniProt P11712); assay: Cytochrome P450 family 2 subfamily C member 9 (CYP2C9) small molecule antagonists: luciferase biochemical (cell-free) qHTS assay (AID 1645842); note: nearly all actives have a fitted effect of over 55% in size; note: potency is the fitted concentration of half-maximal effect
# Outline: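 P450-Glo CYP2C9 system: proluciferin substrate with enzyme in mix containing 0.4% BSA, 10 min at room temperature, then NADPH regeneration solution added and incubated 1 h at 37C. Detection reagent stopped reaction; luminescence read after 20 min as RLU.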
# [4] = biological target: N-terminal Xaa-Pro-Lys N-methyltransferase 1 (Homo sapiens) (UniProt Q9BV86); assay: Confirmatory qHTS for Inhibitors of N-terminal methyltransferase 1 (NTMT1): MTaseGlo Assay (AID 1645874; active = well fitted curve in the direction sought with a large enough effect; an effect the other way counts as inactive or inconclusive; note: nearly all actives have a fitted effect of over 65% in size; note: potency is the fitted concentration of half-maximal effect)
# Outline: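 Room-temperature NTMT1 reaction, 30 min, with 100 uM SAM and 1 uM SPKRIA substrate; enzyme 125 nM. Read-out: MTase-Glo luminescence, normalized to no-enzyme and DMSO controls.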
# Chain of N-terminal Xaa-Pro-Lys N-methyltransferase 1 (Homo sapiens) (Q9BV86 whole entry, looked up): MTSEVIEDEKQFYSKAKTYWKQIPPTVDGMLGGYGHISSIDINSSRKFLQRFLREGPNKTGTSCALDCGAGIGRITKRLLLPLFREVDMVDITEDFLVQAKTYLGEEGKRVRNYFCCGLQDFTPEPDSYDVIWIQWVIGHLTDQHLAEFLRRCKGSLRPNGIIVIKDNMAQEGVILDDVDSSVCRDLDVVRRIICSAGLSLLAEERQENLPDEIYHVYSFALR
# Chain of Cytochrome P450 2D6 (Homo sapiens) (P10635 whole entry, looked up): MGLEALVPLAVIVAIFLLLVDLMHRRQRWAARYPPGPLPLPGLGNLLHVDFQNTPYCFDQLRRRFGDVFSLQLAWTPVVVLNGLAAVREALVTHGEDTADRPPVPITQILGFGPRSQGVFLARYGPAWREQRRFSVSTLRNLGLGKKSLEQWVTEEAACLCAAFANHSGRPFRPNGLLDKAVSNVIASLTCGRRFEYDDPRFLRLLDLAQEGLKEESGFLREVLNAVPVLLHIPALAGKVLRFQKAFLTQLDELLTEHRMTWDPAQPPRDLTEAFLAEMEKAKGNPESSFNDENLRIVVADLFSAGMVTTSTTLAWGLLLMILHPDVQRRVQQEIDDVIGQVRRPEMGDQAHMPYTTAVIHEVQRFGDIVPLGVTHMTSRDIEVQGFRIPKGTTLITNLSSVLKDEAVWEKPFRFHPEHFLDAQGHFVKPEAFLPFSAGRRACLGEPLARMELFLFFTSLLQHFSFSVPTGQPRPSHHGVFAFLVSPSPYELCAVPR
# Chain of Cytochrome P450 2C9 (Homo sapiens) (P11712 whole entry, looked up): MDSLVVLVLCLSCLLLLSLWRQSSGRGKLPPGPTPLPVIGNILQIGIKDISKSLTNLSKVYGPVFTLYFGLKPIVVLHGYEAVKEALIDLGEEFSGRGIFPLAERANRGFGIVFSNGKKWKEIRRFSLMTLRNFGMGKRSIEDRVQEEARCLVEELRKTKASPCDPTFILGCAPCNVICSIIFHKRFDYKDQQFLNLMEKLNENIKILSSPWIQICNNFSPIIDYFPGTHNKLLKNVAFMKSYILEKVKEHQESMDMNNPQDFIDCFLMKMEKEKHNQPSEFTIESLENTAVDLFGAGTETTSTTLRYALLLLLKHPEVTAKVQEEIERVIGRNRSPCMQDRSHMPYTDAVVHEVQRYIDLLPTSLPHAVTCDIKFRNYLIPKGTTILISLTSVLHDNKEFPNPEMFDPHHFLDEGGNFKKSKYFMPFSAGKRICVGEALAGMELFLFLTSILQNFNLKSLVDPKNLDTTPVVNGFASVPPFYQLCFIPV
Compound,Potency [1],Potency [2],Potency [3],Potency [4]
CCC1(c2cnc[nH]2)Cc2ccccc2C1,inactive,0.309 µM (active),0.871 µM (active),–
CC1(C)S[C@@H]2[C@H](NC(=O)C(c3ccccc3)S(=O)(=O)O)C(=O)N2[C@H]1C(=O)O (some centres not stated),inactive,inactive,inactive,–
COc1ccc(/C(C)=C/C(=O)O)c(OC)c1,inactive,inactive,inactive,–
CO/N=C(/C(=O)N[C@@H]1C(=O)N2C(C(=O)OCOC(=O)C(C)(C)C)=C(C)CS[C@H]12)c1csc(N)n1,inactive,inactive,17.4 µM (active),–
O=C(O)c1ccc(OCCN2CCCCC2)cc1,inactive,inactive,inactive,–
O=C1OC2(c3ccccc31)c1cc(I)c(O)c(I)c1Oc1c2cc(I)c(O)c1I,inactive,17.4 µM (active),19.5 µM (active),1.9 µM (active)
CN1Cc2cc(C(=O)N3CCC(C4CCNCC4)CC3)ccc2NC(CC(=O)O)C1=O (configuration not stated),inactive,inactive,inactive,–
Cc1nc(C2CCCCC2)c(-c2ccc(S(N)(=O)=O)c(F)c2)o1,inactive,–,2.19 µM (active),–
CCCCOC(=O)CCCCCCCCC(=O)OCCCC,inactive,inactive,19 µM (active),–
CCc1cccc2c(CCO)c[nH]c12,inactive,–,inactive,–
O=C(O)c1ccccc1S,inactive,–,inactive,–
CCOC(=O)C(O)c1ccccc1 (configuration not stated),inactive,inactive,inactive,–
O=C(C1CCCCC1)N1CC(=O)N2CCCc3ccccc3C2C1 (configuration not stated),inactive,inactive,6.17 µM (active),–
CCn1ccc(NS(=O)(=O)c2ccc(N)cc2)nc1=O,inactive,inactive,inactive,–
Cc1oc(=O)oc1COC(=O)[C@@H]1N2C(=O)[C@@H](NC(=O)[C@H](N)c3ccccc3)[C@H]2SC1(C)C,inactive,inactive,inactive,–
CCc1cc(S(=O)(=O)O)c2cc(C(C)C)cccc1-2,inactive,inactive,inactive,–
Oc1ccccc1,inactive,–,inactive,–
O=C1c2ccccc2CCc2ccccc21,inactive,inactive,inactive,–
CCN1C(=O)c2ccccc2C1Nc1ccc(OCCN2CCCCC2)cc1 (configuration not stated),inactive,–,inactive,–
CCCC(CCC)(C(=O)OCC)C(=O)OCC,inactive,inactive,inactive,–
C1N2CN3CN1CN(C2)C3,inactive,inactive,inactive,–

Compound,Potency [1],Potency [2],Potency [3],Potency [4]
c1ccc2occc2c1,inactive,–,inactive,–
N#CC1(c2ccc(F)cc2)CCC(=O)CC1,inactive,inactive,inactive,–
O=C1CC[C@H](C(=O)N2CCCCC2)N1,inactive,inactive,inactive,–
Nc1ccc(O)cc1,inactive,6.17 µM (active),15.5 µM (active),–
N#C/C(=C1/SC[C@@H](c2ccc(Cl)cc2Cl)S1)n1ccnc1,inactive,0.0871 µM (active),0.436 µM (active),–
COc1ccc2cc(C=O)ccc2c1,inactive,–,12.3 µM (active),–
O=C(Oc1ccccc1)c1cccc(C(=O)Oc2ccccc2)c1,inactive,30.7 µM (active),6.48 µM (active),–
CCOCCn1c(C2CCN(CCc3ccc(C(C)(C)C(=O)O)cc3)CC2)nc2ccccc21,inactive,–,inactive,–
C/C(=N/NC(=O)c1ccncc1)C(=O)O,inactive,–,inactive,–
Cc1ccc(C(=O)C(=O)O)cc1C,inactive,–,inactive,–
CCO[C@H](Cc1ccc(OCCc2ccc(OS(C)(=O)=O)cc2)cc1)C(=O)O,inactive,inactive,inactive,–
Cc1cnc(NS(=O)(=O)c2ccc(N)cc2)nc1,inactive,inactive,inactive,–
CN1CCCN=C1/C=C/c1cccs1,inactive,–,–,inactive
O=C(COCCOCCOCC(=O)Nc1c(I)cc(I)c(C(=O)O)c1I)Nc1c(I)cc(I)c(C(=O)O)c1I,inactive,inactive,inactive,–
O=C(c1cc(O)c(O)c(O)c1)c1ccc(O)c(O)c1O,inactive,–,inactive,–
CC(=O)N1CCN(c2ccc(O)cc2)CC1,inactive,–,inactive,–
Cc1cc(O)c(C)c(C)c1O,inactive,inactive,inactive,–
COC(=O)CCCCC(CCSS/C(CCO)=C(\C)N(C=O)Cc1cnc(C)nc1N)SC(C)=O (configuration not stated),inactive,inactive,inactive,–
O=C1NC2CCCCN2C12CCN(CCCN1c3ccccc3CCc3ccc(Cl)cc31)CC2 (configuration not stated),–,2.45 µM (active),–,–
Nc1cc(C(F)(F)F)ccc1S,–,–,–,inactive
